Giardia killer: kills Giardia lamblia; Giardia lamblia trophozoite viability; AID 540267; 0.15% of 340,000 active; activity change, % at 7.66 µM, hits read low; in the data active means activity change below about -80%; inconclusive means between about -30% and that limit;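 further: parasites exposed to compound for two days anaerobically before the ATP read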
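Giardia lamblia trophozoites (100 cells/well) were incubated with compounds for 48 h at 37 deg C under anaerobic conditions. Viability was read as ATP content by one-step luminescence after 15-30 min at room temperature.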
RORg inh: ROR gamma (mouse) transcription inhibition; P51450; Drosophila S2 Gal4-RORgamma UAS-luciferase reporter, 20 h; Potency, µM (doses to about 53.6 µM), actives largely listed as inhibitors; 5.4% of 310,000 active; AID 2551; further: nearly all actives have a fitted effect of over 60% in size
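Luminescence from a UAS-regulated Photinus luciferase reporter in stably transfected Drosophila Schneider cells is measured; decreased signal marks ROR gamma inhibition. Fusion expression is induced by 700 uM copper sulfate for 20 hr.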
ERG-DNA inh: ERG Ets/DNA interaction inhibition. P11308. fluorescence polarization, His-ERG Ets domain / labelled DNA. Potency, µM (top dose mostly 76.9 µM), usual class: inhibitors. 0.028% of 370,000 active. AID 624246; active means well fitted inhibition curve with a large enough effect in the polarisation, with a control signal flat; inconclusive means small, poorly fitted or top-dose-only effect, or effect the other way, or a change in a side signal; inactive means no such curve, though single readings can be large or run the other way; the % refers to the polarisation;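 further: polarization taken with two DNA probes labelled with fluorescein and Texas red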
Target sequence (P11308 whole entry, looked up, the tested form may be a part): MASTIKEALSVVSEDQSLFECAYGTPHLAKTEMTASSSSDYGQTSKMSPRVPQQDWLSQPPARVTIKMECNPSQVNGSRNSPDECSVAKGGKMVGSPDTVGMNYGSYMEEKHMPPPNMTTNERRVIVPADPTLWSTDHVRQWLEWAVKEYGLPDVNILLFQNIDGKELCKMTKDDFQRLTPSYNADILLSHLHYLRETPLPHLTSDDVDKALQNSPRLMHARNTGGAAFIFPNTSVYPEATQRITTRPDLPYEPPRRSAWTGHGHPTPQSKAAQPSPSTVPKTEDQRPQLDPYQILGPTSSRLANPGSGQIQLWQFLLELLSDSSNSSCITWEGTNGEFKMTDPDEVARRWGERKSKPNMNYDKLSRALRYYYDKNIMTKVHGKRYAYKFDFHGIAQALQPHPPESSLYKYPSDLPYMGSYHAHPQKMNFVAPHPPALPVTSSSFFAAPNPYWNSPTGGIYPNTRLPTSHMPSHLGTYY
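His-tagged ERG Ets domain (1 uM in the protein solution; 300mM KCl, 50mM Tris-HCl, 1mM EDTA, 1mM DTT, pH 7.5) received compound, then a probe mix of 5 nM fluorescein-DNA and 100nM Texas-615-DNA. Fluorescence polarization was read for both dyes.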
Gal4-VP16 FLuc: inhibits Gal4-VP16 luciferase reporter, ROR gamma counter-screen; Drosophila S2 Gal4-VP16 UAS-luciferase, luminescence, 20 h; Potency, µM (series often up to 53.6 µM), hits mostly inhibitors; 3.5% of 310,000 active; AID 2546;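 further: Gal4-VP16 expression switched on by copper sulfate through the metallothionein promoter; nearly all actives have a fitted effect of over 50% in size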
a7 integrin act: activators of alpha7 integrin expression for muscular dystrophy. AID 624291. 0.064% of 350,000 active. Potency, µM (series often up to 38.3 µM), hits mostly activators. alpha7betagal myoblasts, beta-gal FDG fluorescence, 48 h; further: nearly all actives have a fitted effect of over 60% in size
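alpha7betagal+/- myoblasts (passage 13, 250/well) treated 48 h at 37C with compounds at 1:260 dilution of DMSO stock. Lysed, then beta-galactosidase activity read as FDG fluorescence (ex 480/em 540) after 30 min, with pre-read for autofluorescence.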
Of the large screens only hits and unclear results are named; the others gave an inactive call; ! = not confirmed by another sample. Shown is part of a subset that was picked to be rich in hits. Unless noted, the call rests on the fitted dose curve; in most records, active means well fitted curve in the direction sought with a large enough effect; inconclusive means small, poorly fitted or top-dose-only effect, or another doubt; inactive means no such curve, though single readings can be large; an effect the other way counts as inactive or inconclusive.

CC(=O)c1cccc(NC(=S)NC(=O)c2cccc(C)c2)c1	RORg inh 7.9µM, Gal4-VP16 FLuc inconclusive
O=C1c2ccccc2CC[C@H]1CNCCc1ccc(O)cc1	RORg inh 14.1µM, Gal4-VP16 FLuc 11.2µM (no result: Giardia killer, ERG-DNA inh, a7 integrin act)
CCN(CC)c1cc(C(F)(F)F)nc(-c2ccccn2)n1	RORg inh 2.5µM, Gal4-VP16 FLuc 11µM
O=C(O)CCCc1nc(-c2ccccc2)no1	RORg inh 14µM, Gal4-VP16 FLuc inconclusive
Cc1ccc(C(=O)NCCc2ccccc2)cc1	Giardia killer inconclusive, RORg inh 4.5µM, Gal4-VP16 FLuc 4µM, a7 integrin act inconclusive
S=c1[nH]c(-c2ccccc2)cn1/N=C/c1ccccc1Br	RORg inh 1µM, Gal4-VP16 FLuc inconclusive
NS(=O)(=O)c1ccc(NC(=S)Nc2ccc(OCc3ccccc3)cc2)cc1	none
Cc1cc(S(=O)(=O)N2CCCC(N(C)CCc3ccccn3)C2)c(C)cc1Cl (centres undefined)	none
COc1cc([C@H]2c3[nH]c4ccccc4c3C[C@H]3C(=O)N4[C@@H](c5cc(OC)c(OC)c(OC)c5)c5[nH]c6ccccc6c5C[C@H]4C(=O)N23)cc(OC)c1OC	RORg inh inconclusive, Gal4-VP16 FLuc 10µM
COc1ccc(NC(=S)NCC(O)c2ccccc2)c(OC)c1 (centres undefined)	none
COc1ccc(NC(=O)CSc2nnc(-c3cccc(O)c3)o2)cc1	none
C=CCOC(=O)N[C@@H](c1ccc(Br)cc1)C(C(C)=O)C(C)=O	none (no result: Giardia killer, ERG-DNA inh, a7 integrin act)
CCOc1ccc(-n2c(=O)c3c(C)c(C)sc3n(Cc3ccccc3C)c2=O)cc1	none (no result: Giardia killer, RORg inh, Gal4-VP16 FLuc, a7 integrin act)
COc1cc2c(cc1CC=C(C)C)C(=O)C[C@@H](c1ccc(O)cc1)O2	Gal4-VP16 FLuc 11.2µM (no result: Giardia killer, ERG-DNA inh, a7 integrin act)
CC(C)CC(=O)NC(=S)Nc1nc(-c2ccc(Cl)cc2)cs1	Giardia killer inconclusive, RORg inh 8.9µM, Gal4-VP16 FLuc inconclusive
COc1cc(C(C)=O)ccc1OCC(O)CN1CCN(c2ccc(C)c(C)c2)CC1 (centres undefined)	none
CC(C)c1nnc(NC(=O)c2nc(S(=O)(=O)Cc3ccc(F)cc3)ncc2Cl)s1	RORg inh 11.2µM, Gal4-VP16 FLuc inconclusive
CC(C)NC(=O)c1onc(CSc2ccc(F)cc2)c1C(=O)O	none
c1ccc2c(c1)OCCc1c-2[nH]c2ccccc12	none
NC(=S)n1[nH]c(-c2ccc([N+](=O)[O-])cc2)c(N=Nc2cccc([N+](=O)[O-])c2)c1=O	RORg inh 0.631µM, Gal4-VP16 FLuc 2.51µM
COc1cc(C(=O)N/N=C/c2ccc(OC)c(CN3CCN(c4ccc(F)cc4)CC3)c2)ccc1O	none
O=[N+]([O-])c1ccc(/C=N/n2c(CO)nc3ccccc32)s1	Giardia killer -106.1
Cc1ccc(-c2csc(Nc3ccc(C(=O)O)cc3)[n+]2Cc2ccccc2)cc1	a7 integrin act 8.91µM
CCOCCCNC(=O)/C(C#N)=C/c1ccc(Cl)c([N+](=O)[O-])c1	RORg inh 12.6µM, Gal4-VP16 FLuc inconclusive
CCc1cc(=O)[nH]c(SCc2nc(-c3cccc(Cl)c3)no2)n1	none (no result: Giardia killer, RORg inh, Gal4-VP16 FLuc, a7 integrin act)
COc1ccc(C(=O)Nc2ccccc2N2CCOCC2)cc1Br	RORg inh 18µM
CCOc1ccc(C(=O)Nc2cccc(C(=O)O)c2C)cc1Cl	Gal4-VP16 FLuc 1.6µM
CCC(C)Sc1ccc([C@H]2N[C@@](Cc3ccccc3)(C(=O)OC)[C@H]3C(=O)N(CC)C(=O)[C@@H]23)cc1 (some centres undefined)	none (no result: RORg inh, Gal4-VP16 FLuc)
COc1cccc(/C=N/NC(N)=S)c1OCc1cccc(Cl)c1	RORg inh 2.8µM, Gal4-VP16 FLuc 4µM
Cc1nn(CCc2n[nH]c(=S)n2C)c(C)c1Br	none
Cc1cccc(C)c1N1C(=O)CC(N(O)c2ccccc2)C1=O (centres undefined)	RORg inh 11.2µM
Cc1cccc(NC(=S)Nc2cccc(C)n2)n1	RORg inh inconclusive, Gal4-VP16 FLuc 6.3µM
CCOc1ccc2[nH]c(=O)c(C(c3nnnn3Cc3ccco3)N3CCN(C)CC3)cc2c1 (centres undefined)	RORg inh 3.5µM, Gal4-VP16 FLuc 3.5µM
COc1ccc(-n2c(SCC(=O)Nc3cccc(S(N)(=O)=O)c3)nc3ccccc3c2=O)cc1OC	none
CCC(=O)Nc1cc2c3c(c1)CCN3C(=O)CC2	none
CC(C)c1nnc(NC(=O)c2nc(SCc3ccc(F)cc3)ncc2Cl)s1	none (no result: Giardia killer, RORg inh, Gal4-VP16 FLuc, a7 integrin act)
S=c1[nH]nc(CN2CCCCC2)n1Cc1ccccc1	Giardia killer inconclusive, RORg inh 3.16µM, Gal4-VP16 FLuc 17.8µM
CCC(C)(C)c1ccc(OCCCC[n+]2cccc(C)c2)c(C(C)(C)CC)c1	RORg inh inconclusive, Gal4-VP16 FLuc 13µM
O=C(COc1ccc2c3c(c(=O)oc2c1)CCCC3)NCc1ccccn1	a7 integrin act inconclusive
C/C(=C\C(=O)c1cccnc1)Nc1ccc(O)cc1	RORg inh 13µM, Gal4-VP16 FLuc inconclusive
COc1cc(C(=O)N/N=C/c2cc([N+](=O)[O-])cs2)cc(OC)c1OC	RORg inh 4µM, Gal4-VP16 FLuc inconclusive
COc1ccc(CCN(C)CC(O)COc2ccc(C(C)=O)cc2OC)cc1OC (centres undefined)	none
O=C(Cc1ccccc1)N[C@H](c1ccccc1)P(=O)(O)CO	RORg inh 2.8µM
CCC(=O)N1CCN(c2ccccc2NC(=S)NC(=O)c2cccc([N+](=O)[O-])c2)CC1	RORg inh 7.94µM, Gal4-VP16 FLuc inconclusive
CC(C)Cn1c(N)c(C(=O)CSc2ccc3c(c2)OCCO3)c(=O)n(C)c1=O	RORg inh inconclusive, Gal4-VP16 FLuc 11µM
O=C(NCCN1CCOCC1)NC1(C(F)(F)F)Oc2ccc(Cl)cc2O1 (centres undefined)	RORg inh 0.316µM, Gal4-VP16 FLuc inconclusive
O=c1c2ccccc2nc(-c2ccccc2)n1O	none (no result: RORg inh, Gal4-VP16 FLuc)
CC(C)OC(=O)c1sc2nc(-c3ccccc3)ccc2c1N	RORg inh 7.08µM, Gal4-VP16 FLuc inconclusive
Nc1c(-c2ccc(Cl)cc2)cnc2c(-c3ccccc3)cnn12	RORg inh 22.4µM
CCC1=NN(C(=O)c2ccc([N+](=O)[O-])cc2)C(O)(c2ccccc2)C1 (centres undefined)	Gal4-VP16 FLuc inconclusive
Cc1cc(C)nc(N(C#N)CN2C(=O)c3ccccc3S2(=O)=O)n1	RORg inh 13µM, Gal4-VP16 FLuc inconclusive
Cc1c(C(=O)NC2CCCC2)oc2ccccc12	none (no result: RORg inh, Gal4-VP16 FLuc)
COc1ccccc1-c1cn[nH]c(=S)n1	RORg inh 8.91µM, Gal4-VP16 FLuc inconclusive
Cc1cc(/C=C2\SC(=O)N(C)C2=O)c(C)n1-c1ccc(O)cc1	none

From PubChem BioAssay
